Records with an inconclusive call do not appear. Calls of active or inactive are those of the source. Unless noted, calls follow the shape of the dose curve; as a rule, active = well fitted curve in the direction sought with a large enough effect in the repeat runs; inconclusive = weak or mixed curves; inactive = no such curve, though single readings can be large; an effect the other way counts as inactive or inconclusive.
What was measured:
[1] = qHTS assay to identify small molecule antagonists of the estrogen receptor alpha (ER-alpha) signaling pathway using the BG1 cell line in the presence of 0.1 nM 17-beta-estradiol - cell viability counter screen (AID 1259241); also: nearly all actives have a fitted effect of over 40% in size
Method in brief: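 Cells were plated and left 24 hr, compounds in DMSO were pinned in, 17beta-estradiol was added to 0.1 nM final, and after 22 hr CellTiter-Fluor reagent was added for 30 min before fluorescence was read.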

[2] = qHTS assay to identify small molecule antagonists of the androgen receptor (AR) signaling pathway using the MDA cell line in the presence of 0.5 nM R1881 - cell viability counter screen (AID 1259242); also: nearly all actives have a fitted effect of over 45% in size
Method in brief: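 Fluorescence from CellTiter-Fluor, which reports protease activity of live cells, was read 30 min after reagent addition to MDA-kb2 cells that had been incubated 16 hr with compound and 0.5 nM R1881.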

[3] = target: Androgen receptor (Homo sapiens) (UniProt P10275); experiment: qHTS assay to identify small molecule antagonists of the androgen receptor (AR) signaling pathway using the MDA cell line in the presence of 0.5 nM R1881 (AID 1259243); also: nearly all actives have a fitted effect of over 50% in size
Androgen receptor (Homo sapiens), sequence (P10275 whole entry, looked up): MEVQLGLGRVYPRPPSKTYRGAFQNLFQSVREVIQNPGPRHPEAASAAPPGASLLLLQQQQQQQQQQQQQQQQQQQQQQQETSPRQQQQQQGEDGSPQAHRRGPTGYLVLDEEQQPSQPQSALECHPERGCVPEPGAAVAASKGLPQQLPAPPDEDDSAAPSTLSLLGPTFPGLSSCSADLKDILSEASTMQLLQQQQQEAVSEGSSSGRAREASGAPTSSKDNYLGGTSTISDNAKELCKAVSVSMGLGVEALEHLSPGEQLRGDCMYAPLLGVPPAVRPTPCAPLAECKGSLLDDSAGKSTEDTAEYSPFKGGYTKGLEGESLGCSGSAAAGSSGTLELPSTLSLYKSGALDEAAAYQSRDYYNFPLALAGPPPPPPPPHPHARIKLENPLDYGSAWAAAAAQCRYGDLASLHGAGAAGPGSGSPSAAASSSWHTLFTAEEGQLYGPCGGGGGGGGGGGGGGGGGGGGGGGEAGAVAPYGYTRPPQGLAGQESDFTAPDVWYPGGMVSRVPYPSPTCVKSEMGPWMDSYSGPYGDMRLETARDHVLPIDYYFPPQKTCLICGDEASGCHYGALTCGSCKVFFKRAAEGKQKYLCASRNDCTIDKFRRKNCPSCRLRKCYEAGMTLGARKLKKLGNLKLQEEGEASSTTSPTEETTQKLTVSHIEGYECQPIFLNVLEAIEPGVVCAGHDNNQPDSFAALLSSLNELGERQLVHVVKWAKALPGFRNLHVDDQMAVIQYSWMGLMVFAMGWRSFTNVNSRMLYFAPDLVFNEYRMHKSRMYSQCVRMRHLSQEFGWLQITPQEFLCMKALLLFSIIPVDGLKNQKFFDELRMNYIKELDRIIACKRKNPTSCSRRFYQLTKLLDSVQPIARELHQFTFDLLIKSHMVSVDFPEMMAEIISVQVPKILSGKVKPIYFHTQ
Method in brief: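 Inhibition of R1881 (0.5 nM final) induced reporter signal was measured in human MDA-kb2 cells; note the MMTV promoter also responds to GR. Exposure lasted 16 hr at 37C.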

[4] = target: Estrogen receptor (Homo sapiens) (UniProt P03372); experiment: qHTS assay to identify small molecule antagonists of the estrogen receptor alpha (ER-alpha) signaling pathway using the BG1 cell line in the presence of 0.1 nM 17-beta-estradiol (AID 1259244); also: nearly all actives have a fitted effect of over 50% in size
Estrogen receptor (Homo sapiens), sequence (P03372 whole entry, looked up): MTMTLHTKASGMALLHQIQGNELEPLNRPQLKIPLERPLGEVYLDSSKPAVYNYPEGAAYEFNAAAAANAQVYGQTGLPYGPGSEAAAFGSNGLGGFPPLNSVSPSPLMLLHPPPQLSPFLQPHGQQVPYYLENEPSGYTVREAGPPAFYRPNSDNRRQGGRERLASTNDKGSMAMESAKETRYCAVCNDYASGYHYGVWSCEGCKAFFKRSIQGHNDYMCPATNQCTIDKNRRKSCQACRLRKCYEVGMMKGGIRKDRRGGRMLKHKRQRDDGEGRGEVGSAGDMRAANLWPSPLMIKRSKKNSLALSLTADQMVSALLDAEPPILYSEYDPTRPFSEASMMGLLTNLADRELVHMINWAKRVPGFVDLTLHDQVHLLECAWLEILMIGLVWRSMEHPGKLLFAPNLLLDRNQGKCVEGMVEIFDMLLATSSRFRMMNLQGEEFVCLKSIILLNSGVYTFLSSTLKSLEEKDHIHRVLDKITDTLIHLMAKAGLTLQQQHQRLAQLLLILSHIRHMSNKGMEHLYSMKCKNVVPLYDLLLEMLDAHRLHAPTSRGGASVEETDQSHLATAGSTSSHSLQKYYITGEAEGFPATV
Method in brief: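 Quantitative high-throughput screen in VM7Luc4E2 cells: compound plus 0.1 nM E2 (final), 22 h, 37C, 5% CO2; ONE-Glo added, 30 min room temperature, luminescence measured.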

[5] = qHTS assay to identify small molecule HDAC inhibitors (AID 1259364); also: top concentration of the series differs between compounds; nearly all actives have a fitted effect of over 45% in size
Method in brief: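 Endogenous HDAC class I/II activity was measured in wild-type HCT-116 cells by HDAC-Glo luminescence after 2 h compound treatment.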

[6] = qHTS assay to identify small molecule HDAC inhibitors - cell viability counter screen (AID 1259365); also: series mostly up to about 92 µM; nearly all actives have a fitted effect of over 50% in size
Method in brief: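 Counter screen in wild-type HCT-116 cells: compounds dissolved in DMSO are pin-transferred onto overnight-plated cells and left 2hr at 37C. ATP-based CellTiter-Glo luminescence then measures viable cells.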

[7] = qHTS assay to identify small molecule agonists of the sonic hedgehog signaling (Shh) pathway - cell viability counter screen (AID 1259366); also: nearly all actives have a fitted effect of over 50% in size
Method in brief: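 Cells are plated at 2,000 per well and left 4hr at 37C, 5% CO2 before compound addition. After 23hr of treatment, CellTiter-Fluor reagent is added for 1hr at 37C and fluorescence is measured.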

[8] = qHTS assay to identify small molecule antagonists of the sonic hedgehog signaling (Shh) pathway - cell viability counter screen (AID 1259367); also: nearly all actives have a fitted effect of over 55% in size
Method in brief: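 Cells: 3T3 Gli1-Luc, 2,000/well, 4 hr pre-incubation. Compounds in DMSO, then conditioned medium. Incubation 24 hr, 37C, 5% CO2. CellTiter-Fluor at 23 hr, 1 hr, fluorescence.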

[9] = qHTS assay to identify small molecule agonists of the sonic hedgehog signaling (Shh) pathway (AID 1259368; calls by dose curve;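 also: NIH/3T3-derived 3T3Gli1-Luc cells carrying a stable Gli1-driven firefly luciferase reporter; series mostly up to about 92 µM; nearly all actives have a fitted effect of over 15% in size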)
Method in brief: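 Luminescent signal was taken as a measure of Gli1-controlled luciferase expression in stably transfected NIH/3T3-derived cells that had been treated for 24 hr with compounds delivered in DMSO.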

[10] = qHTS assay to identify small molecule agonists of the androgen receptor (AR) signaling pathway in the presence of an antagonist - cell viability counter screen (AID 1259379);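 also: MDA-kb2 human breast cancer cells carrying an MMTV luciferase reporter; series mostly up to about 92 µM; nearly all actives have a fitted effect of over 25% in size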
Method in brief: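 In MDA-kb2 cells (human breast carcinoma, MMTV-luciferase), compounds at 15 concentrations plus 3.0uM nilutamide; 16 hr, 37C, 0% CO2; CellTiter-Fluor fluorescence read for viability.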

[11] = qHTS assay to identify small molecule agonists of the estrogen receptor beta (ER-beta) signaling pathway - cell viability counter screen (AID 1259380); also: nearly all actives have a fitted effect of over 30% in size
Method in brief: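 Viability of ER-beta-UAS-bla HEK293T cells was determined by CellTiter-Glo luminescence following 16 hr treatment with test compounds at 37C.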

[12] = target: Androgen receptor (Homo sapiens) (UniProt P10275); experiment: qHTS assay to identify small molecule agonists of the androgen receptor (AR) signaling pathway in the presence of an antagonist (AID 1259381; calls by dose curve; also: nearly all actives have a fitted effect of over 15% in size)
Method in brief: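 Here, 15-concentration compound series were pin-transferred onto MDA-kb2 MMTV-luciferase cells already dosed with nilutamide (3.0uM final). After 16hr at 37C, ONE-Glo was added and luminescence read 30min later at room temperature.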

[13] = qHTS assay to identify small molecule antagonists of the estrogen receptor beta (ER-beta) signaling pathway - cell viability counter screen (AID 1259382);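 also: HEK293T cells carrying ER-beta-UAS-bla reporter stimulated with estradiol; series mostly up to about 92 µM; nearly all actives have a fitted effect of over 55% in size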
Method in brief: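 Tox21 10K library tested in qHTS format on ER-beta-bla HEK293T cells stimulated with 1nM E2; 16 hr treatment at 37C. Same-well CellTiter-Glo luminescence served as the cell viability measure.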

[14] = target: Estrogen receptor (Homo sapiens) (UniProt P03372); experiment: qHTS assay to identify small molecule agonists of the estrogen receptor alpha (ER-alpha) signaling pathway in the presence of an antagonist (AID 1259383; calls by dose curve; also: top concentration of the series differs between compounds; nearly all actives have a fitted effect of over 15% in size)
Method in brief: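 In VM7Luc4E2 cells, 4,000 per well, compounds at 15 concentrations were co-incubated 22hr at 37C with 10.0nM final ICI-182,780. Luminescence from the stably transfected 4×ERE-luciferase reporter was recorded 30min after ONE-Glo addition.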

[15] = target: Thyrotropin receptor (Homo sapiens) (UniProt P16473); experiment: qHTS assay to identify small molecule antagonists of the thyroid stimulating hormone receptor (TSHR) signaling pathway (AID 1259385; calls by dose curve; also: nearly all actives have a fitted effect of over 20% in size)
Thyrotropin receptor (Homo sapiens), sequence (P16473 whole entry, looked up): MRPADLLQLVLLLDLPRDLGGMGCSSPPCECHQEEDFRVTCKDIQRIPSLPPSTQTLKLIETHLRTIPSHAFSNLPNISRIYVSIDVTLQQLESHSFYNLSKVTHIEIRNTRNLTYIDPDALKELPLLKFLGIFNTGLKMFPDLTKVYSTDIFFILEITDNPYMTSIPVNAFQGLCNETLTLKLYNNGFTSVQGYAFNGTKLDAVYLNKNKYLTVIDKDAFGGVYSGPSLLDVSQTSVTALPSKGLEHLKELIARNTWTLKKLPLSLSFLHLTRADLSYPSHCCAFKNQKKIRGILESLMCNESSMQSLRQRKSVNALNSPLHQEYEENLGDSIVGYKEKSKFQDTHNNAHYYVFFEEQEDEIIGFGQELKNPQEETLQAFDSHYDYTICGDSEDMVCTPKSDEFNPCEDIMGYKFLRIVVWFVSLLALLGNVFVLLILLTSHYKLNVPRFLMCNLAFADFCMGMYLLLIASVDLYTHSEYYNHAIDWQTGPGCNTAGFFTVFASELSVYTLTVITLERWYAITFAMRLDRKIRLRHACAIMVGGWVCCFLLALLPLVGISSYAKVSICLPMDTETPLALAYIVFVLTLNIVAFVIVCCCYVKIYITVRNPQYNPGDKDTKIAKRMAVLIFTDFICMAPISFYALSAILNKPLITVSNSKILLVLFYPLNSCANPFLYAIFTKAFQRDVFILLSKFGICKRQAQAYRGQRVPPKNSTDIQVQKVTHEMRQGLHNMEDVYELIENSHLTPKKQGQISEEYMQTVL
Method in brief: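 Antagonist mode: compound-treated TSHR-expressing HEK293 cells were stimulated with 1.5 ng/mL TSH (final) in presence of Ro20-1724 for 30 min at RT. HTRF cAMP detection after 1 h; each compound tested at 15 concentrations, triplicate.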

[16] = qHTS assay to identify small molecule phospholipidosis (PLD) inducers (AID 1259344; active = well fitted curve in the direction sought with a large enough effect; an effect the other way counts as inactive or inconclusive)
Method in brief: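 Phospholipidosis is scored by imaging LipidTOX-stained pits in HepG2 cells exposed to compound for 24 h at 37 C; pit counts and integrated intensities per well and per cell serve as outputs.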

[17] = qHTS assay to identify small molecule antagonists of the sonic hedgehog signaling (Shh) pathway (AID 1259369; calls by dose curve; also: nearly all actives have a fitted effect of over 45% in size)
Method in brief: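 Screening used 3T3Gli1-Luc cells at 2,000 per well, compounds delivered in DMSO, and conditioned medium as agonist stimulus; plates incubated 24hr at 37 C and 5% CO2 before a 30min luciferase step.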

[18] = target: Estrogen receptor beta (Homo sapiens) (UniProt Q92731); experiment: qHTS assay to identify small molecule agonists of the estrogen receptor beta (ER-beta) signaling pathway (AID 1259377; active = well fitted activation curve with a large enough effect in the signal ratio in the repeat runs, not every such curve was filed as active; the % refers to the signal ratio)
Estrogen receptor beta (Homo sapiens), sequence (Q92731 whole entry, looked up, the tested form may be a part): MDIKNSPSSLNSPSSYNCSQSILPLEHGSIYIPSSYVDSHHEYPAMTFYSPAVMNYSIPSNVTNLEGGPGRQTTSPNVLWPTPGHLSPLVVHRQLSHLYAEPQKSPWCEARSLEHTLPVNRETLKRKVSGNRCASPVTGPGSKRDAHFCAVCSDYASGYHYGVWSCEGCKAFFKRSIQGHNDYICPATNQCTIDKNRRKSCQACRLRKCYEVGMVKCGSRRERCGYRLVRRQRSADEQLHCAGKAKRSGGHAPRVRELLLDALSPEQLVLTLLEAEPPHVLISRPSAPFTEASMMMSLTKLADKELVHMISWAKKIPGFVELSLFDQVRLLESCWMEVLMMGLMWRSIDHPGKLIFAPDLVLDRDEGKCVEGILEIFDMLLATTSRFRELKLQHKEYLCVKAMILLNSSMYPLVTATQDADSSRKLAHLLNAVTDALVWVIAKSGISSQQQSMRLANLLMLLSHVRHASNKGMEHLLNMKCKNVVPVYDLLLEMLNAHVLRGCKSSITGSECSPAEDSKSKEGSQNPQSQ
Method in brief: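 Agonist mode cell assay in GripTite HEK293T cells expressing an ER-beta fusion that drives beta-lactamase from an Upstream Activator Sequence; 16 hr compound exposure at 37C, then 2 h LiveBLAzer B/G FRET substrate at room temperature, fluorescence read-out.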

[19] = target: Estrogen receptor beta (Homo sapiens) (UniProt Q92731); experiment: qHTS assay to identify small molecule antagonists of the estrogen receptor beta (ER-beta) signaling pathway (AID 1259378; active = well fitted inhibition curve with a large enough effect in the signal ratio in the repeat runs, not every such curve was filed as active; the % refers to the signal ratio)
Method in brief: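 Antagonist mode: compounds added to beta-lactamase reporter HEK293T ER-beta-UAS cells stimulated with E2 (1nM final), 16 hr at 37C. LiveBLAzer B/G FRET substrate, 2 hours room temperature, fluorescence read-out.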

[20] = qHTS assay to identify small molecule agonists or antagonists of the thyroid stimulating hormone receptor (TSHR) signaling pathway - wild type cell line counter screen (AID 1259384; calls by dose curve)
Method in brief: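 Counter screen in untransfected Hek293: compounds (15-point titration, triplicate) plus phosphodiesterase inhibitor Ro20-1724 added after 18 h plating; 30 min RT. Intracellular cAMP via competitive d2/cryptate immunoassay, 1 h incubation.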

Measured: Potency

C=C(Cl)Cl
not listed: [16] | [17] | [18] | [19] | [20]
inactive: all other assays above

CCCCC1C(=O)NC(=O)N(C2CCCCC2)C1=O (stereo not given)
not listed: [3] | [12] | [15] | [20]
inactive: all other assays above

CCCCCBr
not listed: [15] | [16]
inactive: all other assays above

CCc1ccccc1N
not listed: [3] | [7] | [12] | [16] | [17] | [18] | [19] | [20]
inactive: all other assays above

CC(C)C1(C)N=C(c2ncccc2C(=O)O)NC1=O (stereo not given)
not listed: [3] | [12] | [16] | [18] | [19]
inactive: all other assays above

SCc1ccccc1
not listed: [3] | [12] | [16] | [20]
inactive: all other assays above

COc1ccc(C(O)(c2cncnc2)C2CC2)cc1 (stereo not given)
not listed: [3] | [12] | [16] | [17]
inactive: all other assays above

C=CCc1ccccc1O
not listed: [3] | [12] | [15] | [16] | [17] | [19] | [20]
inactive: all other assays above

C=CCOCC1CO1 (stereo not given)
not listed: [3] | [7] | [12] | [16] | [18] | [19]
inactive: all other assays above
